From PubChem BioAssay (Tox21) come the findings set out here.

Results filed as inconclusive are left out. Calls of active or inactive are those of the source. Unless noted, the call rests on the fitted dose curve; in most records, active means well fitted curve in the direction sought with a large enough effect in the repeat runs; inconclusive means weak or mixed curves; inactive means no such curve, though single readings can be large; an effect the other way counts as inactive or inconclusive.

Assay [1] is described as follows: qHTS RealTime-Glo MT Cell Viability Assay in HEK293 cells - 0 hour (AID 1224880). Further: top concentration of the series differs between compounds; nearly all actives have a fitted effect of over 45% in size. In outline:
(§1)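 HEK293 cells mixed with RealTime-Glo reagents (NanoLuc plus cell-permeant prosubstrate) at 600 cells/well, preincubated 5 h at 37 C/5% CO2, then given 23 nL compound in DMSO. Nonlytic luminescence from viable cells was read at 0, 8, 16, 24, 32 and 40 h.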
(Quantitative high-throughput screening tests each substance at several concentrations.)

Assay [2] is described as follows: A CellTox Green Cytotoxicity Assay to monitor cytotoxicity in HEK293 cells - 32 hour (AID 1224881). Further: nearly all actives have a fitted effect of over 40% in size. In outline: (§2)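 HEK293 cells premixed with CellTox Green dye were seeded at 600 cells/well and left 5 h at 37 C/5% CO2 before pin transfer of 23 nL compound in DMSO. Fluorescence from dye bound to dead-cell DNA was read during 40 h treatment.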
Assay [3] in a line: A CellTox Green Cytotoxicity Assay to monitor cytotoxicity in HepG2 cells - 32 hour (AID 1224883). Further: nearly all actives have a fitted effect of over 50% in size. In outline: (§3)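 HepG2 cells were seeded together with the CellTox Green dye at 600 cells/well, left 5 h at 37 C/5% CO2, then given compounds in DMSO. Fluorescence from dye bound to dead-cell DNA was read repeatedly over 40 h of treatment at 37 C.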
Assay [4] is described as follows: A CellTox Green Cytotoxicity Assay to monitor cytotoxicity in HEK293 cells - 8 hour (AID 1224884). Further: nearly all actives have a fitted effect of over 35% in size. In outline: as §2
Assay [5] can be described thus: qHTS RealTime-Glo MT Cell Viability Assay in HepG2 cells - 16 hour (AID 1224885). Further: nearly all actives have a fitted effect of over 50% in size. In outline: (§4)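 Cells + NanoLuc/prosubstrate dispensed (600 cells/well) → 5 h at 37 C/5% CO2 → compounds in DMSO transferred → 40 h incubation at 37 C, luminescence read at 0, 8, 16, 24, 32, 40 h.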
A short description of assay [6]: qHTS RealTime-Glo MT Cell Viability Assay in HEK293 cells - 24 hour (AID 1224886). Further: top concentration of the series differs between compounds; nearly all actives have a fitted effect of over 50% in size. In outline: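 Tox21 10K qHTS, HEK293, 600 cells/well, RealTime-Glo reagent co-dispensed with cells; 5 h preincubation, compound by pintool, 37 C, luminescence at 0–40 h.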
Assay [7] is described as follows: qHTS RealTime-Glo MT Cell Viability Assay in HEK293 cells - 8 hour (AID 1224887). Further: top concentration of the series differs between compounds; nearly all actives have a fitted effect of over 50% in size. In outline:
as §1

Assay [8] can be described thus: A CellTox Green Cytotoxicity Assay to monitor cytotoxicity in HEK293 cells - 16 hour (AID 1224888). Further: nearly all actives have a fitted effect of over 35% in size. In outline: as §2
Assay [9] in a line: qHTS RealTime-Glo MT Cell Viability Assay in HepG2 cells - 0 hour (AID 1224889). Further: nearly all actives have a fitted effect of over 50% in size. In outline: as §4
Assay [10] is described as follows: A CellTox Green Cytotoxicity Assay to monitor cytotoxicity in HepG2 cells - 8 hour (AID 1224890). Further: nearly all actives have a fitted effect of over 45% in size. In outline:
as §3

Assay [11] is described as follows: qHTS assay to identify small molecule antagonists of the estrogen receptor alpha (ER-alpha) signaling pathway using the BG1 cell line in the presence of 0.1 nM 17-beta-estradiol - cell viability counter screen (AID 1259241). Further: nearly all actives have a fitted effect of over 40% in size. In outline: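 Live-cell protease activity (CellTiter-Fluor fluorescence, 30 min) was read in the same wells after VM7Luc4E2 cells had been exposed to compounds with 0.1 nM 17beta-estradiol for 22 hr at 37C.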

Assay [12] can be described thus: qHTS assay to identify small molecule antagonists of the androgen receptor (AR) signaling pathway using the MDA cell line in the presence of 0.5 nM R1881 - cell viability counter screen (AID 1259242). Further: nearly all actives have a fitted effect of over 45% in size. In outline:
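MDA-kb2 cells (human breast carcinoma, stably carrying MMTV-luciferase reporter) were exposed to compounds with 0.5 nM R1881 (final) for 16 hr at 37C, 0% CO2; viability then read as live-cell protease fluorescence (CellTiter-Fluor, 30 min) in the same wells.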

Assay [13] addresses Estrogen receptor (Homo sapiens) (UniProt P03372). Briefly: qHTS assay to identify small molecule antagonists of the estrogen receptor alpha (ER-alpha) signaling pathway using the BG1 cell line in the presence of 0.1 nM 17-beta-estradiol (AID 1259244). Further: nearly all actives have a fitted effect of over 50% in size. In outline: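 VM7Luc4E2 cells (endogenous full-length ER-alpha, stable 4xERE-luciferase) were grown 5 days in phenol red-free medium with charcoal-stripped FBS, then exposed 22 h at 37C to compounds plus 0.1 nM (final) 17beta-estradiol; ONE-Glo luminescence read-out.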

The nature of assay [14]: qHTS assay to identify small molecule phospholipidosis (PLD) inducers (AID 1259344; active means well fitted curve in the direction sought with a large enough effect; an effect the other way counts as inactive or inconclusive; further: potency means the concentration at half of the fitted maximal effect). In outline:
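HepG2 cells, 900/well, treated with compound plus LipidTOX Red for 24 h at 37 C; amiodarone positive and DMSO negative controls. Fixed with paraformaldehyde/Hoechst, then high-content imaging scored LipidTOX pit count and integrated intensity per well and per cell.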

Assay [15] can be described thus: qHTS assay to identify small molecule HDAC inhibitors (AID 1259364). Further: top concentration of the series differs between compounds; nearly all actives have a fitted effect of over 45% in size. In outline: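 Wild-type HCT-116 cells were plated overnight, exposed to compounds for 2 h at 37 °C, then given HDAC-Glo class I/II luminogenic reagent for 30 min at room temperature before luminescence was read.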
A short description of assay [16]: qHTS assay to identify small molecule HDAC inhibitors - cell viability counter screen (AID 1259365). In outline: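 HCT-116 (wild type), 1,500 cells/well, overnight 37C/5% CO2; compound in DMSO 2hr; CellTiter-Glo 30min RT; luminescence read.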
A short description of assay [17]: qHTS assay to identify small molecule agonists of the sonic hedgehog signaling (Shh) pathway - cell viability counter screen (AID 1259366). Further: nearly all actives have a fitted effect of over 50% in size. In outline:
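CellTiter-Fluor fluorescence read-out, 1 hr at 37C, added after 23hr compound exposure. Cells: 3T3 Gli1-Luc, an NIH/3T3 clone with stably integrated Gli1-Luc reporter, plated 4hr before compound.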

Assay [18] is described as follows: qHTS assay to identify small molecule antagonists of the sonic hedgehog signaling (Shh) pathway - cell viability counter screen (AID 1259367). Further: nearly all actives have a fitted effect of over 55% in size. In outline:
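NIH/3T3-derived Gli1-Luc reporter cells, 2,000/well, plated 4 hr before compound addition, then stimulated with conditioned medium for 24 hr at 37C. Viability measured in the same wells by CellTiter-Fluor fluorescence, reagent added at 23 hr for 1 hr.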

A short description of assay [19]: A CellTox Green Cytotoxicity Assay to monitor cytotoxicity in HepG2 cells - 0 hour (AID 1224882). Further: nearly all actives have a fitted effect of over 35% in size. In outline:
as §3

The target of assay [20] is Androgen receptor (Homo sapiens) (UniProt P10275). Briefly: qHTS assay to identify small molecule antagonists of the androgen receptor (AR) signaling pathway using the MDA cell line in the presence of 0.5 nM R1881 (AID 1259243). Further: nearly all actives have a fitted effect of over 50% in size. In outline:
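MDA-kb2 human breast carcinoma cells carrying an MMTV-luciferase reporter (AR- and GR-responsive) were plated, rested 5 hr at 37C, dosed with compounds, then stimulated with 0.5 nM R1881 (final) for 16 hr; luminescence was read after ONE-Glo.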

Sequence of Estrogen receptor (Homo sapiens) (P03372 whole entry, looked up): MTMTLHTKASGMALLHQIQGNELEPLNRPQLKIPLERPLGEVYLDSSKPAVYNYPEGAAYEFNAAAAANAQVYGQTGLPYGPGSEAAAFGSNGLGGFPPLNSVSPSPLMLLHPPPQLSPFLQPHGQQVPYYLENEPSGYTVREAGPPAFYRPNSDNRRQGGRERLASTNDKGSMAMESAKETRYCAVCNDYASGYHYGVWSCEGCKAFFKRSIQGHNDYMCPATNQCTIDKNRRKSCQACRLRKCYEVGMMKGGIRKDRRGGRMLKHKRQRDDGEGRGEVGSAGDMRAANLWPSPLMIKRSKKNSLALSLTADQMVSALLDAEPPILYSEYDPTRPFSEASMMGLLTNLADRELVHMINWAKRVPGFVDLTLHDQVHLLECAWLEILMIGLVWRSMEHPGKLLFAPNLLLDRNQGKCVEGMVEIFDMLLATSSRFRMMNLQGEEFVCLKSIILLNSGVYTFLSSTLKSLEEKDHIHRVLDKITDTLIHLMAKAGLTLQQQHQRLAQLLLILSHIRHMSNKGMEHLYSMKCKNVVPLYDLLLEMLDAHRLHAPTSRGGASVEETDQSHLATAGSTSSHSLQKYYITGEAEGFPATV
Sequence of Androgen receptor (Homo sapiens) (P10275 whole entry, looked up): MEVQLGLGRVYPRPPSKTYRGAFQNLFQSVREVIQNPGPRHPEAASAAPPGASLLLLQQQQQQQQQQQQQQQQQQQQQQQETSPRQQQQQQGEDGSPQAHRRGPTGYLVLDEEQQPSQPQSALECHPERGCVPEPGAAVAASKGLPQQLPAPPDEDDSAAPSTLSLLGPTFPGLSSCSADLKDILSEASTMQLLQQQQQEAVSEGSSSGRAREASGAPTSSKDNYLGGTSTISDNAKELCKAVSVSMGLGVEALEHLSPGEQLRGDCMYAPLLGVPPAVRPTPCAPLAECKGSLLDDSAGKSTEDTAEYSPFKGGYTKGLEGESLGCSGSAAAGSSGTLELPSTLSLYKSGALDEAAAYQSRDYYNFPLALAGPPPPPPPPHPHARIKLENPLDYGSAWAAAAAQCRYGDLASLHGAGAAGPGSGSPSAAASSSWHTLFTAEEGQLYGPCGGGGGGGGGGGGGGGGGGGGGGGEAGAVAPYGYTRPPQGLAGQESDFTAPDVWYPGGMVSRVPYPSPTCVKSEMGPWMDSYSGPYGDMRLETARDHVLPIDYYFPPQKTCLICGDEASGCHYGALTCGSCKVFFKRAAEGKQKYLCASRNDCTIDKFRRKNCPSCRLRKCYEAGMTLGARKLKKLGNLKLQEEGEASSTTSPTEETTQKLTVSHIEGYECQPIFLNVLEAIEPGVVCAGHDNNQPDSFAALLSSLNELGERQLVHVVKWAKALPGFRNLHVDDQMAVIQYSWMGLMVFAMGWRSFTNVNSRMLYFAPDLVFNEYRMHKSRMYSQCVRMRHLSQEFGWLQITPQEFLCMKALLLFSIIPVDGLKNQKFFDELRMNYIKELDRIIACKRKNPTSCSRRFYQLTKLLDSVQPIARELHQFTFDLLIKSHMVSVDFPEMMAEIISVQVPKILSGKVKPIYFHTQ

Take `CN(C)CCOC(c1ccc(Cl)cc1)c1ccccn1` (stereo not drawn): the call in [1], in assay [5], in assay [11], in assay [12], in assay [13] and in [16] was inactive. In addition, the compound was classed as inactive in [18]. The Potency result in [2], in assay [3], in assay [4], in [6], in assay [7] and in assay [8] was “inactive” throughout. Moreover, the Potency entry in assay [9], in assay [10], in assay [14], in [15] and in assay [17] was “inactive” in each case.

Consider `CC1=CC(C)C(C=O)C(C)C1` (stereo not drawn), for which the compound was called inactive in [1], in assay [5], in assay [11], in assay [12], in [13] and in assay [16]. Also, in [18], the compound was classed as inactive. The Potency result in assay [2], in assay [3], in assay [4], in assay [6], in [7] and in [8] was “inactive” each time. The Potency result in assay [9], in [10], in [15] and in assay [17] was “inactive” in each case.

With `CC12CCC(CC1=O)C2(C)C` (stereo not drawn), the call in assay [1], in assay [5], in assay [11], in assay [12], in [13] and in assay [16] was inactive. Moreover, the call in [18] was inactive. The Potency result in assay [2], in assay [3], in assay [4], in assay [6], in assay [7] and in [8] was “inactive” throughout. In addition, the Potency result in assay [9], in assay [10], in assay [15] and in [17] was “inactive” in each case.

Take `Cc1c(C)n(CCN(C)C)c2ccc(C(=O)OCCN(C)C)cc12`: the call in [1], in assay [5], in assay [12], in assay [13], in assay [16] and in [18] was inactive. Also, the Potency result in assay [2], in [19], in [3], in [4], in assay [7] and in assay [8] was “inactive” each time. The Potency entry in assay [9], in assay [15] and in assay [17] was “inactive” each time. For the same compound, in [14], the Potency is 11.2 µM (active).

With `COc1ccc2cc(C=O)ccc2c1`, the compound was classed as inactive in assay [1], in assay [5], in [11], in [12], in [13] and in assay [16]. The result in assay [18] was inactive. Also, the Potency entry in assay [2], in [19], in [3], in assay [4], in assay [6] and in assay [7] was “inactive” each time. Besides, the Potency entry in [9], in assay [10], in assay [15] and in [17] was “inactive” each time.

Regarding `CC1(C)SC(C)(C)SC(C)(C)S1`, the call in [1], in assay [5], in [11], in assay [12], in assay [13] and in [16] was inactive. The call in [18] was inactive. Also, the Potency result in [2], in assay [19], in assay [4], in assay [7], in [8] and in assay [9] was “inactive” each time. Further, the Potency result in assay [20], in assay [15] and in assay [17] was “inactive” each time.

`CN(C)N=Nc1ccccc1`: the compound was classed as inactive in assay [1], in assay [5], in assay [11], in [12] and in assay [16]. For the same compound, the Potency result in [2], in [19], in assay [3], in [4], in assay [6] and in assay [7] was “inactive” each time. The Potency result in [9], in [10], in [15] and in [17] was “inactive” in each case.

Turning to `COC(=O)CCCC(=O)O`, the compound was called inactive in [1], in [5], in assay [11], in [12], in assay [13] and in assay [16]. For the same compound, the Potency result in assay [2], in [3], in assay [4], in assay [6], in assay [7] and in [8] was “inactive” throughout. Moreover, the Potency result in assay [9], in assay [10], in assay [15] and in assay [17] was “inactive” in each case.

As for `C=C(C)[C@@H]1CCC2=CC(=O)C[C@@H](C)[C@]2(C)C1`, the call in assay [1], in assay [5], in [11], in assay [12], in [13] and in [16] was inactive. The compound was called inactive in assay [18]. The Potency entry in [2], in assay [19], in assay [4], in assay [6], in assay [7] and in assay [8] was “inactive” in each case. Also, the Potency result in [9], in assay [15] and in assay [17] was “inactive” in each case.
